Active and inactive are the calls of the source. Calls come from the whole dose curve; as a rule, active = well fitted inhibition curve with a large enough effect; inconclusive = small, poorly fitted or top-dose-only effect; inactive = flat fitted curve, though single readings scatter.
Assay: Quantitative high throughput screen for delayed death inhibitors of the malarial parasite plastid, 96 hour incubation.
Settings: P. falciparum luciferase growth
Description: NIH Molecular Libraries Probe Production Network [MLPCN] NIH Chemical Genomics Center [NCGC] MLPCN Grant: R21 NS059500 Assay Provider: David Fidock and Eric Ekland, Columbia University The goal of this screen is to discover new antimalarial compounds that act by inhibiting the development of the apicoplast in the malarial parasite Plasmodium falciparum. The biochemical processes that make this organelle essential for erythrocytic stage parasites are not well understood. However, antibiotics, such as azithromycin and tetracycline, which target the apicoplast translational machinery, have a potent antimalarial effect. […] We have developed a cell-based assay that measures parasite growth based on the expression of an integrated copy of a firefly luciferase reporter. […] Growth inhibition is detected by a decrease in luciferase activity
Four microliters of culture medium (RPMI 1640 with 0.5% w/v Albumax (GIBCO), 24 mM sodium bicarbonate and 10 ug/mL gentamycin) were dispensed by a Multi-drop Combi into white solid 1536-well plates (Grenier) and 23 nL compound was added by a pin tool. […] Two microliters of luciferase detection reagent was added and luminescence was detected by a ViewLux (PerkinElmer) reader

Compound | Potency
COCCOC(=O)N(C)C[C@@H]1OCCCC[C@H](C)Oc2ccc(NC(=O)Nc3ccccc3)cc2C(=O)N([C@@H](C)CO)C[C@H]1C | 17.9 µM (active)
COc1ccc(COC[C@H](C)N2C[C@@H](C)[C@H](CN(C)S(=O)(=O)c3ccc(F)cc3)OCCCC[C@H](C)Oc3ccc(NC(=O)Nc4ccccc4)cc3C2=O)cc1 | 0.0025 µM (active)

Reference: PubChem BioAssay AID504599 (National Center for Advancing Translational Sciences (NCATS), 2011)
